{"source": "paper PMC4336329", "about": "(PLoS ONE, 2015)", "note": "Screen size: about 310,000 compounds; about 14,000 (4.5%) showed an effect of 50% or more. Effects have a minus sign here. For the sample, strong results were picked, then their nearest neighbours and some compounds at random.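 Note: peak tail current of the secondary pulse compared with the same well before compound.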"}
{"target": "human ether-à-go-go-related gene (hERG) potassium channel (human, UniProt Q12809)", "sequence (Q12809 whole entry, looked up)": "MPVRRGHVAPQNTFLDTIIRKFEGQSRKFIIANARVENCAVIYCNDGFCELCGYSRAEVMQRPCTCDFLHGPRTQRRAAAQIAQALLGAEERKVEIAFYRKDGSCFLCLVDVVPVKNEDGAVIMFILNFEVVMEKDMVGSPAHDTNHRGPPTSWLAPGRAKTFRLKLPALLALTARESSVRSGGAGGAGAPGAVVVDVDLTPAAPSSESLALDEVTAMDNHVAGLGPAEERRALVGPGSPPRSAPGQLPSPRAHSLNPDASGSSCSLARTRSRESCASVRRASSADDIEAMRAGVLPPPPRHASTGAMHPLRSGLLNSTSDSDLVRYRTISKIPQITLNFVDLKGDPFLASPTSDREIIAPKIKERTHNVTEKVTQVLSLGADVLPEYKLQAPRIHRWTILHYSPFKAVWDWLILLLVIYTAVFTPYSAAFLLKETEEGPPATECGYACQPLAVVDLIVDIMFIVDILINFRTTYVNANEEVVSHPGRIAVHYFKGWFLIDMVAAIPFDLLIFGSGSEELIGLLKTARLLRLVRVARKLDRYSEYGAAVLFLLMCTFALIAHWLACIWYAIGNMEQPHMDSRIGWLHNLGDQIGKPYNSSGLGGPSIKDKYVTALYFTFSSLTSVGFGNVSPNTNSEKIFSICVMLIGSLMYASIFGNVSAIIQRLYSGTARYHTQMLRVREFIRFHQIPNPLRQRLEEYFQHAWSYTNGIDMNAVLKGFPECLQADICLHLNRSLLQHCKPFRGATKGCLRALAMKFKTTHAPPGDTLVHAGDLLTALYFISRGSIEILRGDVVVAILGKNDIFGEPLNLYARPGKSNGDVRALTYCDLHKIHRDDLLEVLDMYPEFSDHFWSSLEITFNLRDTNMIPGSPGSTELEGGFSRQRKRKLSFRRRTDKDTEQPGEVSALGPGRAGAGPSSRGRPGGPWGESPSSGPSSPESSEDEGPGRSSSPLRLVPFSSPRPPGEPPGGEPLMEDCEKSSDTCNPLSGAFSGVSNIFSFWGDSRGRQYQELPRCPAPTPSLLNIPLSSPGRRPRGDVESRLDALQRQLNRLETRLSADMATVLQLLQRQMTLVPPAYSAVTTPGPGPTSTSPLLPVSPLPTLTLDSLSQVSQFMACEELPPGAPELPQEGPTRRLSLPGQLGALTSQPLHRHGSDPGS", "test": "primary screen, population patch clamp on CHO cells stably expressing hERG; higher = less effect of the substance", "units": {"hERG current change (%, negative = inhibition) at 10uM": "%"}}
{"smiles": "CCSCCOC(=O)C1=C(C)N(C)C(=O)NC1c1ccc2c(c1)OCO2", "note": "(stereo not drawn)", "hERG current change (%, negative = inhibition) at 10uM": 5.29}
{"smiles": "COc1cc([N+](=O)[O-])ccc1NC(=O)Nc1ccc2c(c1)OCCO2", "hERG current change (%, negative = inhibition) at 10uM": 25.3}
{"smiles": "COc1ccc(N2CCN(C(=O)COC(=O)CNC(=O)c3cccc(OC(F)F)c3)CC2)cc1", "hERG current change (%, negative = inhibition) at 10uM": -43.7}
{"smiles": "Cc1cccc(-n2cc(-c3ccc([N+](=O)[O-])cc3)[nH]c2=S)c1", "hERG current change (%, negative = inhibition) at 10uM": -2.96}
{"smiles": "CCN(CC)CCCN=Cc1c(O)n(-c2cccc(C)c2)c(=O)c2ccccc12", "hERG current change (%, negative = inhibition) at 10uM": -42.8}
{"smiles": "CCOc1ccc(-n2c(-c3ccc(Br)cc3)c[n+]3c2CCCCC3)cc1.[Br-]", "hERG current change (%, negative = inhibition) at 10uM": -77.7}
{"smiles": "O=C(CN1CCC(NC(=O)Nc2ccc(F)cc2)CC1)Nc1ccccc1[N+](=O)[O-]", "hERG current change (%, negative = inhibition) at 10uM": -51}
{"smiles": "Cc1ccc(-n2nc3c(=O)n(CC(=O)NCCC4=CCCCC4)nc(C)c3c2C)cc1", "hERG current change (%, negative = inhibition) at 10uM": 2.08}
{"smiles": "COc1cc2cc(CN(CCc3ccccc3C)C(=S)NCCCN3CCOCC3)c(=O)[nH]c2cc1OC", "hERG current change (%, negative = inhibition) at 10uM": -38.4}
{"smiles": "COc1ccc(C[C@@H]2CN3C(=NC[C@@H]3C)N2CCNC(=O)c2ccc(C)c(Br)c2)cc1", "hERG current change (%, negative = inhibition) at 10uM": -71.4}
{"smiles": "COCCNC(=O)c1ccccc1-c1nc(-c2ccccc2Cl)no1", "hERG current change (%, negative = inhibition) at 10uM": -9.09}
{"smiles": "COc1cccc(CNC(=O)c2nnn(CC(=O)Nc3ccc(C)c(C)c3)c2N)c1", "hERG current change (%, negative = inhibition) at 10uM": 1.8}
{"smiles": "CN1CCC(N(C)C(=O)c2sc3cc(F)ccc3c2Cl)CC1", "hERG current change (%, negative = inhibition) at 10uM": -47.9}
{"smiles": "C/C=C(/C)C(=O)O[C@@H]1c2cc3c(c(OC)c2-c2c(cc(OC)c(OC)c2OC)[C@@H](OC(C)=O)[C@@H](C)[C@H]1C)OCO3", "hERG current change (%, negative = inhibition) at 10uM": 4.78}
{"smiles": "CCOC(=O)C1=C(COC(=O)c2ncc(Cl)c(Cl)c2Cl)NC(=O)NC1C", "note": "(stereo not drawn)", "hERG current change (%, negative = inhibition) at 10uM": -60.6}
{"smiles": "Cl.O=C(Cc1ccc(Cl)cc1)NCCN1CCCC1", "hERG current change (%, negative = inhibition) at 10uM": -21.9}
{"smiles": "COCCn1c(=NC(=O)c2nc3ccccc3s2)sc2cc(S(C)(=O)=O)ccc21", "hERG current change (%, negative = inhibition) at 10uM": -21}
{"smiles": "Cc1ccc(-n2nc3c(=O)n(C(C)C(=O)NCc4ccccc4Cl)nc(C)c3c2C)cc1", "note": "(stereo not drawn)", "hERG current change (%, negative = inhibition) at 10uM": -35.5}
{"smiles": "Cc1ccc(C)c(NC(=O)NCCN2CCCCC2)c1", "hERG current change (%, negative = inhibition) at 10uM": -15.1}
{"smiles": "Cc1cc(=O)oc2cc(OCC(=O)N3CCN(c4ccc(F)cc4)CC3)ccc12", "hERG current change (%, negative = inhibition) at 10uM": -53}
{"smiles": "COc1ccc2nc(NC(=O)C(NS(=O)(=O)c3cccs3)C(C)C)sc2c1", "note": "(stereo not drawn)", "hERG current change (%, negative = inhibition) at 10uM": 8.73}
{"smiles": "Cc1cc(C)c(S(=O)(=O)NCc2ccc3c(c2)OCO3)cc1C", "hERG current change (%, negative = inhibition) at 10uM": -6.86}
{"smiles": "O=C(CSc1nnc(-c2cccnc2)n1-c1ccccc1)Nc1ccc2c(c1)OCO2", "hERG current change (%, negative = inhibition) at 10uM": -6.74}
{"smiles": "Cc1cccc(N2CCN(c3nnnn3-c3ccccc3)CC2C)c1", "note": "(stereo not drawn)", "hERG current change (%, negative = inhibition) at 10uM": -10.8}
{"smiles": "CN1/C(=C\\C=Nc2cc(S(=O)(=O)N3CCOCC3)ccc2N2CCOCC2)C(C)(C)c2ccccc21", "hERG current change (%, negative = inhibition) at 10uM": -71}
{"smiles": "CCCn1c(SCC(=O)NCc2ccccc2)n[nH]c1=O", "hERG current change (%, negative = inhibition) at 10uM": 7.49}
{"smiles": "N#CC(C#N)=C1C=CC=CN1/C(=C\\c1ccco1)C(=O)c1ccc(Cl)cc1", "hERG current change (%, negative = inhibition) at 10uM": -36}
{"smiles": "O=C1NC(=O)C(CCc2ccncc2)(CCc2ccncc2)C(=O)N1CCc1ccccc1", "hERG current change (%, negative = inhibition) at 10uM": -71.7}
{"smiles": "CC(C)CSc1nsc(N)n1", "hERG current change (%, negative = inhibition) at 10uM": 23.1}
{"smiles": "O=C(Nc1ccc(Br)cc1)N1CCc2ccccc2C1", "hERG current change (%, negative = inhibition) at 10uM": 2.91}
{"smiles": "CCOC(=O)c1ccc(-n2ccnc2)c(NC(=O)c2ccc(Cl)cc2)c1", "hERG current change (%, negative = inhibition) at 10uM": -66.2}
{"smiles": "O=C(Nc1cc([N+](=O)[O-])ccc1N1CCCC1)c1cccs1", "hERG current change (%, negative = inhibition) at 10uM": -65.4}
{"smiles": "Cc1cccc(C)c1NC(=S)N(CCN1CCCCCC1)Cc1ccco1", "hERG current change (%, negative = inhibition) at 10uM": -34.9}
{"smiles": "C/C(=N\\OCC(=O)NCC(F)(F)F)c1cc2ccccc2o1", "hERG current change (%, negative = inhibition) at 10uM": -1.58}
{"smiles": "CCSC(=S)c1c(C)[nH]n(-c2ccccc2)c1=O", "hERG current change (%, negative = inhibition) at 10uM": 12.9}
{"smiles": "O=C(NC1CCCCC1)C1CCN(C(=O)c2ccc(Cl)cc2)CC1", "hERG current change (%, negative = inhibition) at 10uM": -6.16}
{"smiles": "COc1ccccc1C(=O)N/C(=C/c1ccc(Br)cc1)C(=O)N1CCCC1", "hERG current change (%, negative = inhibition) at 10uM": -48.9}
{"smiles": "O=C(CCC1CCN(Cc2ccc(Cl)cc2)CC1)NC1CC1", "hERG current change (%, negative = inhibition) at 10uM": -65.9}
{"smiles": "CC(=O)c1ccc(OCC(O)CN2CCN(CCO)CC2)cc1.Cl", "note": "(stereo not drawn)", "hERG current change (%, negative = inhibition) at 10uM": 9.1}
{"smiles": "CCN1CCN(c2ccc(S(=O)(=O)N3CCOCC3)cc2NC(=O)/C=C/c2ccc(C)cc2)CC1", "hERG current change (%, negative = inhibition) at 10uM": -46}
{"smiles": "CNC(=O)c1nc(C)n(-c2ccc([N+](=O)[O-])cc2)n1", "hERG current change (%, negative = inhibition) at 10uM": -3.99}
{"smiles": "Cc1ccc(C)c(NC(=O)COC(=O)Cn2c(C)csc2=O)c1", "hERG current change (%, negative = inhibition) at 10uM": 6.84}
{"smiles": "COC(=O)c1coc(-c2ccc(OC)cc2)c1C(=O)OC", "hERG current change (%, negative = inhibition) at 10uM": 13.8}
{"smiles": "O=C(NCCN1CCOCC1)C1CCC(=O)N1Cc1ccc(F)cc1", "note": "(stereo not drawn)", "hERG current change (%, negative = inhibition) at 10uM": 1.05}
{"smiles": "COc1ccc(NC(=O)CN(C)CC(=O)Nc2ccc(N3CCOCC3)cc2)c([N+](=O)[O-])c1", "hERG current change (%, negative = inhibition) at 10uM": -26.2}
